# Results filed as inconclusive are left out. Where a call stands in place of a potency, no number is given. Active and inactive are the calls of the source. Calls follow the shape of the dose curve; as a rule, active = well fitted inhibition curve with a large enough effect; inconclusive = small, poorly fitted or top-dose-only effect; inactive = flat fitted curve, though single readings scatter.
# Experiments:
# Test in all cases: qHTS profiling for inhibitors of Plasmodium falciparum proliferation (AID 504749); also: nearly all actives have a fitted effect of over 60% in size
# Conditions in all cases: P. falciparum in erythrocytes, SYBR Green DNA, 72 h; series mostly up to 28.7 µM
# ECU = test system: ECU
# Summary of the method: (§1)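 SYBR Green fluorescence of parasite DNA, read after lysis and overnight dark incubation, measured growth over 72 h in erythrocyte culture at 0.3% parasitemia and 2.5% hematocrit. Data normalised to DMSO and 0.29 uM artemisinin, with plate-drift correction.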
# FAB9 = test system: FAB9
# Summary of the method: as §1
# GB4 = test system: GB4
# Summary of the method: as §1
# HB3 = test system: HB3
# Summary of the method: as §1
# ICS = test system: ICS
# Summary of the method: as §1
# JCK = test system: JCK
# Summary of the method: as §1
# N140 = test system: N140
# Summary of the method: as §1
# P93_24 = test system: P93_24
# Summary of the method: as §1
# PAD = test system: PAD
# Summary of the method: as §1
# PC15 = test system: PC15
# Summary of the method: as §1
# PC26 = test system: PC26
# Summary of the method: as §1
# PC49 = test system: PC49
# Summary of the method: as §1
# SC27B = test system: SC27B
# Summary of the method: as §1
# TAB109 = test system: TAB109
# Summary of the method: as §1
# TAB113 = test system: TAB113
# Summary of the method: as §1
# TAB165 = test system: TAB165
# Summary of the method: as §1
# W2 = test system: W2
# Summary of the method: as §1
# P94_40 = test system: P94_40
# Summary of the method: as §1
# Potency is read from the fitted curve at half-maximal effect.
Compound,Potency (ECU),Potency (FAB9),Potency (GB4),Potency (HB3),Potency (ICS),Potency (JCK),Potency (N140),Potency (P93_24),Potency (PAD),Potency (PC15),Potency (PC26),Potency (PC49),Potency (SC27B),Potency (TAB109),Potency (TAB113),Potency (TAB165),Potency (W2),Potency (P94_40)
O=P(O)(O)CP(=O)(O)O,inactive,inactive,inactive,inactive,inactive,inactive,inactive,inactive,inactive,inactive,inactive,inactive,inactive,inactive,inactive,inactive,inactive,
C/C=C/C=C/C(=O)O,inactive,inactive,inactive,inactive,inactive,inactive,inactive,,inactive,inactive,inactive,inactive,inactive,inactive,inactive,inactive,inactive,inactive
N=C(N)c1ccc(/C=C/c2ccc(C(=N)N)cc2O)cc1,10 µM (active),1.26 µM (active),0.536 µM (active),11.2 µM (active),1.26 µM (active),inactive,17.8 µM (active),,,12.6 µM (active),8.49 µM (active),,10 µM (active),17.8 µM (active),3.98 µM (active),4.47 µM (active),,8.91 µM (active)
O=C(O)CC/C=C\CC[C@@H]1[C@@H](N2CCCCC2)[C@@H](O)C[C@@H]1OCc1ccc(-c2ccccc2)cc1,inactive,inactive,inactive,inactive,,inactive,inactive,inactive,inactive,inactive,inactive,inactive,inactive,inactive,inactive,inactive,,inactive
CCOC(=O)[C@@H](N)CS,inactive,inactive,inactive,inactive,inactive,inactive,inactive,inactive,inactive,inactive,inactive,,inactive,inactive,inactive,inactive,inactive,inactive
CCCOC(=O)c1ccccc1O,inactive,inactive,inactive,inactive,inactive,inactive,inactive,inactive,inactive,inactive,inactive,inactive,inactive,,inactive,inactive,,inactive
O=C1NCCN1c1ncc([N+](=O)[O-])s1,inactive,inactive,inactive,inactive,inactive,inactive,inactive,inactive,inactive,inactive,inactive,,inactive,,inactive,inactive,inactive,inactive
CN1c2c(nc(N)[nH]c2=O)NCC1CNc1ccc(C(=O)NC(CCC(=O)O)C(=O)O)cc1 (configuration not stated),inactive,inactive,inactive,inactive,inactive,inactive,inactive,inactive,inactive,inactive,inactive,inactive,inactive,inactive,,inactive,inactive,inactive
CNC(=O)c1c(I)c(C(=O)NCC(=O)Nc2c(I)c(C(=O)O)c(I)c(C(=O)NCCO)c2I)c(I)c(N(C)C(C)=O)c1I,inactive,inactive,inactive,inactive,inactive,inactive,inactive,inactive,inactive,inactive,inactive,inactive,inactive,,inactive,inactive,inactive,inactive
COc1cc(NCCCC(C)N)c2ncccc2c1 (configuration not stated),2.82 µM (active),4.47 µM (active),2.13 µM (active),3.55 µM (active),0.891 µM (active),,5.62 µM (active),2.24 µM (active),0.398 µM (active),3.55 µM (active),1.69 µM (active),inactive,11.2 µM (active),4.47 µM (active),8.91 µM (active),2.24 µM (active),1.51 µM (active),4.47 µM (active)
C[C@H]1O[C@@H](O[C@H]2[C@@H](O)C[C@H](O[C@H]3[C@@H](O)C[C@H](O[C@H]4CC[C@@]5(C)[C@H](CC[C@@H]6[C@@H]5C[C@@H](O)[C@]5(C)[C@@H](C7=CC(=O)OC7)CC[C@]65O)C4)O[C@@H]3C)O[C@@H]2C)C[C@H](O)[C@@H]1O,inactive,inactive,inactive,inactive,inactive,inactive,inactive,inactive,inactive,,,inactive,inactive,inactive,inactive,inactive,,inactive
COc1cc2c(cc1OC)[C@@H](Cc1cc(OC)c(OC)c(OC)c1)[N+](C)(CCCOC(=O)CC/C=C/CCC(=O)OCCC[N+]1(C)CCc3cc(OC)c(OC)cc3[C@H]1Cc1cc(OC)c(OC)c(OC)c1)CC2 (some centres not stated),inactive,inactive,inactive,inactive,inactive,inactive,inactive,inactive,inactive,inactive,,inactive,inactive,inactive,inactive,inactive,inactive,inactive
CC(C)Cc1ccc([C@@H](C)C(=O)NS(C)(=O)=O)cc1,inactive,inactive,inactive,inactive,inactive,inactive,inactive,inactive,inactive,inactive,inactive,inactive,inactive,,inactive,inactive,inactive,inactive
C[C@H](N)C(=O)N[C@@H](C)P(=O)(O)O,inactive,inactive,inactive,inactive,inactive,inactive,inactive,inactive,inactive,inactive,inactive,inactive,inactive,,inactive,inactive,inactive,inactive
FC(F)(F)C(F)(F)C(F)(F)C(F)(F)C(F)(F)F,inactive,inactive,inactive,inactive,inactive,inactive,inactive,inactive,inactive,inactive,inactive,inactive,inactive,inactive,inactive,inactive,inactive,inactive
Cc1cc(C)c(NC(=O)C[C@H](CC(=O)O)c2cccc3ccccc23)c(C(=O)N2CCC3(CCCC3)CC2)c1,inactive,inactive,inactive,inactive,,inactive,inactive,inactive,inactive,inactive,inactive,inactive,inactive,inactive,inactive,inactive,,inactive
O=C(O)c1cc(N=Nc2ccc(O)c(C(=O)O)c2)ccc1O,inactive,inactive,inactive,inactive,,inactive,inactive,inactive,inactive,inactive,inactive,inactive,inactive,inactive,inactive,inactive,,inactive

Compound,Potency (ECU),Potency (FAB9),Potency (GB4),Potency (HB3),Potency (ICS),Potency (JCK),Potency (N140),Potency (P93_24),Potency (PAD),Potency (PC15),Potency (PC26),Potency (PC49),Potency (SC27B),Potency (TAB109),Potency (TAB113),Potency (TAB165),Potency (W2),Potency (P94_40)
CC(=O)Oc1cccc(C(=O)O)c1OC(C)=O,inactive,inactive,inactive,inactive,inactive,inactive,inactive,inactive,inactive,inactive,inactive,inactive,inactive,,inactive,inactive,inactive,inactive
CC(=O)N=c1sc(S(N)(=O)=O)nn1C,inactive,inactive,inactive,inactive,inactive,inactive,inactive,,inactive,inactive,inactive,inactive,inactive,inactive,inactive,inactive,inactive,
CC(C)(C)CC(C)(C)c1ccc(OCCO)cc1,inactive,inactive,inactive,inactive,inactive,inactive,,inactive,inactive,inactive,inactive,inactive,inactive,inactive,inactive,,inactive,inactive
COc1ccc(/C=C/C(=O)OCCC(C)C)cc1,inactive,inactive,inactive,inactive,inactive,inactive,,inactive,inactive,inactive,inactive,inactive,inactive,inactive,inactive,inactive,inactive,inactive
CC1=CC(=C(c2ccc(N)cc2)c2ccc(N)cc2)C=CC1=N,2.24 µM (active),11.2 µM (active),0.536 µM (active),8.91 µM (active),1.26 µM (active),,2.24 µM (active),2.51 µM (active),2.51 µM (active),11.2 µM (active),5.36 µM (active),,3.16 µM (active),2.24 µM (active),1.41 µM (active),2 µM (active),0.536 µM (active),1.41 µM (active)
O=C1N=C2SCCN2C(=O)C1Cc1ccc(Cl)cc1 (configuration not stated),inactive,inactive,inactive,inactive,inactive,inactive,inactive,inactive,inactive,inactive,,inactive,inactive,inactive,inactive,inactive,inactive,inactive
CO/N=C(\C(=O)N[C@@H]1C(=O)N2C(C(=O)[O-])=C(C[n+]3cccc4c3CCC4)CS[C@H]12)c1csc(N)n1,inactive,inactive,inactive,inactive,inactive,inactive,inactive,inactive,inactive,inactive,inactive,inactive,inactive,inactive,,inactive,inactive,inactive
Cc1cc2nc3c(=O)[nH]c(=O)nc-3n(C[C@H](O)[C@H](O)[C@H](O)COP(=O)(O)OP(=O)(O)OC[C@H]3O[C@@H](n4cnc5c(N)ncnc54)[C@H](O)[C@@H]3O)c2cc1C,inactive,inactive,inactive,inactive,inactive,inactive,inactive,inactive,inactive,inactive,,inactive,inactive,inactive,inactive,inactive,inactive,inactive
COc1ccc(/C=N/NC(=O)c2ccncc2)c(C(=O)O)c1OC,inactive,inactive,inactive,inactive,inactive,inactive,inactive,inactive,inactive,inactive,inactive,inactive,inactive,,inactive,inactive,inactive,inactive
OCC1(CO)COC(C(Cl)(Cl)Cl)OC1,inactive,inactive,inactive,inactive,inactive,inactive,inactive,inactive,inactive,inactive,inactive,inactive,inactive,,inactive,inactive,inactive,inactive
Cn1cc(NC(=O)c2cc(NC(=O)c3cc(NC=O)cn3C)cn2C)cc1C(=O)NCCC(=N)N,10 µM (active),11.2 µM (active),7.57 µM (active),10 µM (active),3.55 µM (active),12.6 µM (active),5.01 µM (active),5.01 µM (active),5.01 µM (active),7.08 µM (active),13.5 µM (active),,11.2 µM (active),5.01 µM (active),5.01 µM (active),5.01 µM (active),4.78 µM (active),4.47 µM (active)
S=C1SCN(Cc2ccccc2)CN1Cc1ccccc1,inactive,inactive,inactive,inactive,inactive,inactive,inactive,,inactive,inactive,inactive,inactive,inactive,inactive,inactive,inactive,inactive,inactive
CC1CC(O)CC(C)(C)C1 (configuration not stated),inactive,inactive,inactive,inactive,inactive,inactive,inactive,inactive,inactive,inactive,,inactive,inactive,inactive,inactive,inactive,inactive,inactive
CCN(CC)C(=O)c1cccnc1,inactive,inactive,inactive,inactive,inactive,inactive,inactive,inactive,inactive,inactive,,inactive,inactive,inactive,inactive,inactive,inactive,inactive
CCN(CC)CCC(=O)N1c2ccccc2Sc2ccc(C(F)(F)F)cc21,inactive,inactive,,inactive,,inactive,inactive,,inactive,,,inactive,inactive,,inactive,inactive,5.36 µM (active),inactive
CSCCC(N)C(=O)O (configuration not stated),inactive,inactive,,inactive,inactive,inactive,inactive,,inactive,inactive,,inactive,inactive,inactive,inactive,inactive,inactive,inactive
